SMILES strings stand for the structures. Records with an inconclusive call do not appear. The source made the active and inactive calls. Calls come from the whole dose curve; as a rule, active = well fitted cell-killing curve with a large enough effect; inconclusive = small, poorly fitted or top-dose-only effect, or effect the other way; inactive = no such curve, though single readings can be large or run the other way.
Potency is the fitted concentration of half-maximal effect.

A short description of this test: Quantitative High-Throughput drug screen in 47 multiple myeloma cell lines against the NCATS MIPE library collection: MM1S_ATCC cell viability assay (AID 1918980). Note: nearly all actives have a fitted effect of over 45% in size. The conditions noted are these: MM1S myeloma viability, CellTiter-Glo ATP luminescence, 48 h; series mostly up to 45.8 µM. The method, boiled down:
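ATP-based luminescence (CellTiter-Glo, 5 min RT incubation) quantified surviving cells following two days' treatment with MIPE 4.0 agents at 37 °C, 5% CO2.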
On to `CCn1c(-c2nonc2N)nc2c(C#CC(C)(C)O)ncc(OC[C@H]3CCCNC3)c21`, for which the Potency is 0.0264 µM (active).

For the compound `NC(=O)c1ccc(I)c([N+](=O)[O-])c1`, the Potency is 18.7 µM (active).

Take `N[C@@H]1CONC1=O`: the Potency result was “inactive”.

For the compound `OCCn1cc(-c2cnc3nnn(Cc4ccc5ncccc5c4)c3n2)cn1`, the Potency was 9.35 µM (active).

For the compound `C[C@]1(c2nc3c(C(N)=O)cccc3[nH]2)CCCN1`, the Potency was 4.69 µM (active).

As for `Fc1ccc(Cl)cc1-c1nc(Nc2ccncc2)c2nccnc2n1`, the Potency entry is “inactive”.

As for `CN(C)c1ccc(Nc2nc(N)n(C(=O)c3c(F)cccc3F)n2)cc1`, the Potency was 14.8 µM (active).

As to `CNC[C@H](O)c1cccc(O)c1`, the Potency entry was “inactive”.

`N=c1nc(N2CCCCC2)cc(N)n1O`: the Potency entry is “inactive”.

As to `CC(C)(C)NCC(O)c1ccc(O)c(CO)c1` (configuration not stated), the Potency is 0.059 µM (active).

In the case of `C[C@H](NC(=O)Cc1cc(F)cc(F)c1)C(=O)N[C@@H]1C(=O)N(C)c2ccccc2-c2ccccc21`, the Potency is 9.35 µM (active).

On to `O=C1[C@H](Cc2ccc(O)cc2)N2C(=O)CCN(C(=O)NCc3ccccc3)[C@H]2CN1Cc1cccc2ccccc12`, for which the Potency is 3.72 µM (active).

As to `Cc1ccnc(NS(=O)(=O)c2ccc(NC(=O)Nc3ccc(S(=O)(=O)Nc4nccc(C)n4)cc3)cc2)n1`, the Potency result is “inactive”.

As for `COCC(=O)NCC=Cc1ccc2ncnc(Nc3ccc(Oc4ccc(C)nc4)c(C)c3)c2c1`, the Potency is 26.4 µM (active).

With `Cc1cn[nH]c1`, the Potency is 0.332 µM (active).

Consider `CC(C=CC1=C(C)CCCC1(C)C)=CC=CC(C)=CC(=O)O`, for which the Potency is 0.526 µM (active).

In the case of `CCOc1cc(N2CCC(O)CC2)ccc1Nc1ncc2c(n1)N(C)c1ccccc1C(=O)N2C`, the Potency was 5.26 µM (active).

The record behind these values is PubChem BioAssay (NCATS).
